In PubChem BioAssay (NCI):
The panel holds about 79,000 compounds, 15% with a hit somewhere; the sample as a whole holds those more often. Rule as the data show it: active = growth inhibition above about 70%; inactive = the rest.

Tests used:
[1] = NCI Yeast Anticancer Drug Screen. Data for the rad50 strain (AID 155);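 also: 0% = growth of vehicle-only cultures of the same strain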; details: S. cerevisiae rad50 strain growth inhibition; at 50.0 µM; active compounds read high
Summary of the method: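 Relative growth inhibition (compound vs vehicle) was measured in yeast with a defined repair-gene alteration.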

[2] = NCI Yeast Anticancer Drug Screen. Data for the mec2-1 strain (AID 157); details: S. cerevisiae mec2-1 strain, at 50.0 µM, active compounds read high
Summary of the method: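 Vehicle-treated cultures served as reference for growth inhibition of compound-exposed mec2-1 yeast.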

[3] = NCI Yeast Anticancer Drug Screen. Data for the sgs1 mgt1 strain (AID 161);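 also: 0% = growth of cultures given vehicle only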; details: S. cerevisiae sgs1 mgt1 strain, at 50.0 µM, active compounds read high
Summary of the method: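 Genetically altered yeast, compound exposure, growth inhibition relative to vehicle.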

[4] = NCI Yeast Anticancer Drug Screen. Data for the cln2 rad14 strain (AID 165);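 also: 0% = growth equal to vehicle treated cultures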; details: S. cerevisiae cln2 rad14 strain, at 50.0 µM, active compounds read high
Summary of the method: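 Each compound was tested on cln2 rad14 yeast. Inhibition of growth was calculated against vehicle-exposed controls.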

[5] = NCI Yeast Anticancer Drug Screen. Data for the bub3 strain (AID 167); details: S. cerevisiae bub3 mutant strain, at 50.0 µM, active compounds read high
Summary of the method: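 Screening used yeast with an engineered genetic alteration affecting cell cycle control. Compound-exposed cultures were compared with vehicle cultures, and reduced growth was taken as inhibition.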

[6] = NCI Yeast Anticancer Drug Screen. Data for the mlh1 rad18 strain (AID 175); details: S. cerevisiae mlh1 rad18 strain growth inhibition; at 50.0 µM; active compounds read high
Summary of the method: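 Vehicle-treated cultures served as the reference for growth inhibition in a yeast strain carrying DNA damage repair alterations exposed to each compound.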

Measured: growth inhibition

CCC[C@H]1C(=O)N=C(N)N1C(=O)OCc1ccccc1
inactive: [1] 0.9% | [2] 2.9% | [3] -5.5% | [4] -28.3% | [5] -3.3% | [6] -7%

CCCC(C)C(=O)OC1CCCCC1C (stereo unspecified)
inactive: [1] -0.95% | [2] 4.25% | [3] -7.85% | [4] -45.6% | [5] 8.1% | [6] 0.6%

CC(=O)Nc1ccc(S(=O)(=O)Nc2ccc([N+](=O)[O-])cc2)cc1
inactive: [1] -37.4% | [2] -40% | [3] -22.8% | [4] -8.65% | [5] -31.9% | [6] -36%

Cc1ccc2nc(CC(=O)c3ccc(F)cc3)c(=O)[nH]c2c1
inactive: [1] 1.85% | [2] 18.8% | [3] 16.1% | [4] 27.8% | [5] 18.1% | [6] 34.9%

Cc1ccc(N=C(N)NC#N)cc1
inactive: [1] -11.9% | [2] -46% | [3] -27.1% | [4] 16.6% | [5] -34% | [6] -7.75%

CCOC(=O)C(=O)Nc1c(N(CC)CC)n2ccccc2nc1=O
inactive: [1] 5.75% | [2] -22.5% | [3] -4.15% | [4] 6.2% | [5] 2.6% | [6] 13.8%

c1ccc2cc3ccccc3cc2c1
inactive: [1] 5.75% | [2] 10.7% | [3] -18.5% | [4] -42.6% | [5] -0.85% | [6] 3.7%

CC(C)C1CC(N(C)C)=CC(=O)N1 (stereo unspecified)
inactive: [1] -41.5% | [2] 5.95% | [3] 2.75% | [4] -14.4% | [5] 10.8% | [6] 10.9%

O=c1c2cc(Cl)ccc2on1CN1CCOCC1
inactive: [1] 3.4% | [2] 11.4% | [3] 17% | [4] -3.9% | [5] 5.4% | [6] 5.8%

N#C/C(=C\c1cccs1)C(N)=S
inactive: [1] 6.85% | [2] -18.6% | [3] -6.45% | [4] -31.2% | [5] -9.1% | [6] 1.65%

CNc1nc(C)nc(NC)n1
inactive: [1] -29.9% | [2] -5.1% | [3] -30.4% | [4] -36.2% | [5] 18.4% | [6] -22.9%

Cc1cc(C)nc(Sc2c([N+](=O)[O-])ncn2C)n1
inactive: [1] 4.1% | [2] -17.3% | [3] -20.9% | [4] 4.65% | [5] 12.6% | [6] -10.3%

C[N+]1(CCC[N+]2(C)CCC3(CCCCC3)CC2)CCOCC1
inactive: [1] 18.6% | [2] -0.05% | [3] 11.2% | [4] -4.8% | [5] -1.55% | [6] 16.8%

O=C(CS(=O)(=O)Cc1ccccc1)N1CCOCC1
inactive: [1] -9.4% | [2] -13.3% | [3] -6.55% | [4] -3.8% | [5] -3% | [6] -27.5%

C=CCNC(=S)/N=C/C(C(=O)Nc1ccc(Cl)cc1)=C(\C)O
inactive: [1] -34.1% | [2] -10.1% | [3] -30.2% | [4] 6.6% | [5] -16.8% | [6] -12.8%

COc1ccc(OC)c(C2SCC(=O)N2c2nncs2)c1 (stereo unspecified)
inactive: [1] -19.8% | [2] 6% | [3] 15.2% | [4] -17.6% | [5] -8.7% | [6] 2.2%

CS(=O)(=O)NCCBr
inactive: [1] -10.4% | [2] -3.5% | [3] 5.9% | [4] -22.4% | [5] -32% | [6] -10.9%

CSc1ccc(NC(=O)Nc2ccccc2F)cc1
inactive: [1] -7.65% | [2] 19.1% | [3] 17.2% | [4] -20.5% | [5] 39.5% | [6] -9.15%

CC(C)C(N)C(=O)NO (stereo unspecified)
inactive: [1] -17.1% | [2] 17.9% | [3] -13.4% | [4] 5.05% | [5] -1.7% | [6] -7.3%

N#CCCC(CC#N)C1([N+](=O)[O-])CCCCC1 (stereo unspecified)
inactive: [1] 23.8% | [2] 29.2% | [3] 7.85% | [4] 53.1% | [5] 32.8% | [6] 3.55%

CC(SC(C)c1ccccc1)c1ccccc1 (stereo unspecified)
inactive: [1] -5.8% | [2] -16.6% | [3] -8.65% | [4] -11.9% | [5] -8.1% | [6] 3.65%
